This is an account of results in PubChem BioAssay (Tox21).

Several values for one entry are separate records, joined by “and”; a condition that tells them apart may be missing. Equal values may be shown once. Records with an inconclusive call do not appear. Where a call stands in place of a potency, no number is given. Some compounds were tested as several samples or in several runs, with calls that do not always agree. Activity calls are given as the source filed them. Calls follow the shape of the dose curve; as a rule, active = well fitted activation curve with a large enough effect in the signal ratio in the repeat runs (not every such curve was filed as active); inconclusive = weak or mixed curves; inactive = flat fitted curve, though single readings scatter; the % refers to the signal ratio.
Potency is read from the fitted curve at half-maximal effect.

The nature of this assay: qHTS assay to identify small molecule agonists of H2AX (AID 1224845). To be noted: CHO-K1 phospho-H2AX Ser139 HTRF, 3 h; series mostly up to 154 µM. The source says:
National Center for Advancing Translational Sciences [NCATS]
NIH Chemical Genomics Center [NCGC]
U.S. Environmental Protection Agency [EPA]
National Institutes of Environmental Health Sciences [NIEHS]
National Toxicology Program [NTP]
U.S. Food and Drug Administration [FDA]
HTRF phospho-H2AX (Ser139) assay (Cisbio Bioassays, US) enables the quantitative detection of the histone variant H2AX when phosphorylated on serine 139. When double-stranded DNA breaks, either by ionizing radiation or endogenous physiological processes, H2AX becomes phosphorylated at Ser139. This phospho-Ser139 serves as a sensitive biomarker for the detection of such breaks, localizing the site of DNA repair. So, HTRF phospho-H2AX Ser139 is a pertinent assay to study genome stability, the cell cycle, DNA repair, and it serves as a biomarker for cancer, and to understand aging. Wild type CHO-K1 cells were used to identify the inducers of Phospho-H2AX Ser 139 from the Tox21 10K compound collections.
Tox21 Assay Protocol Summary:
The CHO-K1 cells suspended in culture medium containing 10% FBS were dispensed at 1000 cells/ 3 ul/well in 1536-well white wall/solid bottom plates (Greiner Bio-One North America, NC) using a Multidrop Combi (Thermo Fisher Scientific Inc., Waltham, MA). After the assay plates were incubated at 37C overnight, 23 nl of compounds at 15 concentrations (from 5-48 columns) or positive control (from 1 to 4 columns) were transferred to the assay plates using a Pintool station (Wako, San Diego, CA) into each well resulting in a final DMSO concentration of 0.76%. After 3hr incubation at 37C, 1 uL/well Supplemented Lysis buffer (diluted 100 fold blocking reagent in lysis buffer) (HTRF Phospho-H2A.X (S139) Assay kit from Cisbio US Inc., Bedford, MA) was added using a Flying Reagent Dispenser (FRD) (Aurora Discovery, CA). After 10sec spin at 1000 rpm in a plate centrifuge, the assay plates were incubated at room temperature for 30 min. Then followed by the addition of 1 uL/well detection buffer (containing a mixture of two antibodies, one labeled with cryptate, Anti pH2AX (S139)-K and another labeled with d2, Anti H2AX-d2) using FRD. After incubation at room temperature for 24 hr, the time resolved fluorescence at excitation 320 nm and emissions at 665 nm and 620 nm was measured using an Envision plate reader (PerkinElmer, Waltham, MA).
Regarding `c1ccc(C2CO2)cc1` (stereo not given), the Potency result is “inactive”.

For the compound `OC(c1ccc(Cl)cc1)(c1cncnc1)c1ccccc1Cl` (stereo not given), the Potency was 91.4 µM (active) and inactive.

On to `CCOS(=O)(=O)OCC`, for which the Potency result is “inactive”. Next, `CC(O)CN(CC(C)O)CC(C)O` (stereo not given): “inactive”; `CC(C)CON=O`: “inactive”.

For `C=C(C)C#N`, the Potency result is “inactive”. Next, `NC(=O)CN1CCCC1=O`: “inactive”.

For `Brc1ccc(Br)cc1`, the Potency result is “inactive”. Turning to `Cc1cccc(N=Nc2ccc(N(C)C)cc2)c1`, the Potency result was “inactive”.

Consider `S=c1[nH]c2ccccc2[nH]1`, for which the Potency entry was “inactive”. Next, `O=NN(c1ccccc1)c1ccccc1`: “inactive”; `CCOP(=O)(OCC)OCC`: “inactive”. In the case of `COc1ccc(C=O)cc1OC` it was “inactive”. Regarding `NN=C(N)N`, the Potency result is “inactive”.

As to `C[N+](C)(C)CC(=O)O`, the Potency entry was “inactive”. In the case of `CCOP(=S)(OCC)OP(=S)(OCC)OCC` it was “inactive”. Next, `CCN(CC)C(=O)C(C)Oc1cccc2ccccc12` (stereo not given): “inactive”.

In the case of `CCC(=O)Nc1ccc(Cl)c(Cl)c1`, the Potency result was “inactive”.

In the case of `COC(=O)Nc1nc2ccccc2[nH]1`, the Potency result was “inactive”. As for `CCCCCCCCCC(CC)c1ccc(S(=O)(=O)O)cc1` (stereo not given), the Potency result is “inactive”. With `CCCCCCCCCc1ccc(O)cc1`, the Potency was 102 µM (active) and 101 µM (active). Next, `CCCCOCCOC(C)=O`: “inactive”; `Cc1cc(Cl)ccc1N=CN(C)C`: “inactive”.

On to `CC(C)(O)C(=O)Nc1ccc([N+](=O)[O-])c(C(F)(F)F)c1`, for which the Potency result was “inactive”. As for `Clc1ccc(C(Cl)(Cl)Cl)cc1`, the Potency entry was “inactive”. In the case of `[Cl-].[Cl-].[Cl-].[Fe+3]` it was “inactive”; in that of `CCOC(=O)c1ccccc1N`, “inactive”; in that of `N#Cc1nn(-c2c(Cl)cc(C(F)(F)F)cc2Cl)c(N)c1S(=O)C(F)(F)F` (stereo not given), “inactive”. Next, `CS(=O)(=O)NC(=O)c1cc(Oc2ccc(C(F)(F)F)cc2Cl)ccc1[N+](=O)[O-]`: “inactive”.

Turning to `Clc1cccc(Cl)c1`, the Potency entry is “inactive”. For the compound `ClC(Cl)(Cl)Br`, the Potency result was “inactive”.

Turning to `CCNCC`, the Potency entry was “inactive”. Next, `O=[N+]([O-])/N=C1\NCCN1Cc1ccc(Cl)nc1`: “inactive”; `CC(C)(O)C#N`: “inactive”. On to `COc1ccc(O)c(C(C)(C)C)c1`, for which the Potency result is “inactive”. In the case of `CC1=C(C(=O)Nc2ccccc2)SCCO1` it was “inactive”; in that of `CC(C)Nc1nc(Cl)nc(NC(C)C)n1`, “inactive”. In the case of `[CH3][Sn]([Cl])([Cl])[Cl]` it was “inactive”; in that of `ClCC(Cl)CCl`, “inactive”; in that of `CCCCOC(=O)COC(=O)c1ccccc1C(=O)OCCCC`, “inactive”.
